Assay results published in PubChem BioAssay (NCATS).
Several values for one entry are separate records, joined by “and”; a condition that tells them apart may be missing. Equal entries are not always repeated. Inconclusive results are not listed. Where a call stands in place of a potency, no number is given. Activity calls are given as the source filed them. The call rests on the fitted dose curve; in most records, active means well fitted curve in the direction sought with a large enough effect; inconclusive means small, poorly fitted or top-dose-only effect, or another doubt; inactive means no such curve, though single readings can be large; an effect the other way counts as inactive or inconclusive.

Tested on: not listed separately
Test: qHTS for Inhibitors of Ubiquitin-specific Protease USP2a Using CHOP2 as the Reporter: Cytotox Assay (AID 652170)
Details: HCT116 viability, CellTiter-Glo luminescence, 72 h; series mostly up to 46.1 µM
Procedure, shortened: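 Cytotoxicity read as ATP luminescence (CellTiter-Glo) after 72 hr compound treatment at 37 deg C. Cells: HCT116, 600/well in DMEM plus 10% FBS. Normalization between DMSO-treated cells and cell-free wells.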
Further: nearly all actives have a fitted effect of over 70% in size.
Potency means the concentration at half of the fitted maximal effect.

Row | SMILES | Potency
1 | Cc1ccc(S(=O)(=O)Nc2cnccc2C(=O)Nc2nc(-c3ccncc3)cs2)cc1 | inactive
2 | Cc1ccc(S(=O)(=O)Nc2ccccc2C(=O)Nc2nc(-c3ccccc3)c(Br)s2)cc1 | 5.9 µM (active)
3 | Cc1ccc(S(=O)(=O)Nc2cnccc2C(=O)Nc2ccc(-c3nc4ccccc4[nH]3)cc2)cc1 | inactive
4 | O=C(Nc1ccc([S+](=O)([O-])Nc2nccs2)cc1)c1ncn[nH]1 | inactive
5 | COc1ccc(-c2csc(NC(=O)c3ccccc3NS(=O)(=O)c3ccc(C)cc3)n2)cc1 | 18.7 µM (active)
6 | CCCCCC1CCC(C(=O)Nc2ccc(S(=O)(=O)Nc3nccs3)cc2)CC1 (stereo not drawn) | inactive
7 | CCOC(=O)C1CCC(C(=O)Nc2ccc([S+](=O)([O-])Nc3nccs3)cc2)CC1 (stereo not drawn) | inactive
8 | Cc1ccc([S+](=O)([O-])n2cc(-c3ccc(-c4ccccc4)cc3)c3ccccc32)cc1 | inactive
9 | Cc1ccc(S(=O)(=O)Nc2cnccc2C(=O)Nc2ccc(S(=O)(=O)Nc3nccs3)cc2)cc1 | inactive
10 | O=C(Nc1ccc(S(=O)(=O)Nc2nccs2)cc1)c1ccncc1 | inactive
11 | Cc1ccc(S(=O)(=O)Nc2ccccc2C(=O)Nc2nc(-c3ccc(Cl)cc3)cs2)cc1 | 8.33 µM (active)
12 | COC(=O)c1ccc(NC(=O)c2cc(-c3ccc(C)c(C)c3)nc3ccccc23)cc1 | inactive
13 | O=C(O)c1cccc(S(=O)(=O)Nc2nccs2)c1 | inactive
14 | O=C(Cc1ccccc1)Nc1ccc(S(=O)(=O)Nc2nccs2)cc1 | inactive
15 | CCNC(=O)C1CCC(C(=O)Nc2ccc([S+](=O)([O-])Nc3nccs3)cc2)CC1 (stereo not drawn) | inactive
16 | O=C(Nc1ccc([S+](=O)([O-])Nc2nccs2)cc1)C1CCNCC1 | inactive
17 | CCCCCN1CCC(C(=O)Nc2ccc([S+](=O)([O-])Nc3nccs3)cc2)CC1 | inactive
18 | O=c1[nH]c(CN2CCOCC2)nc2sc3c(c12)CCCC3 | inactive
19 | CCCC1CCC(C(=O)Nc2ccc(S(=O)(=O)Nc3nccs3)cc2)CC1 (stereo not drawn) | inactive

Row | SMILES | Potency
20 | Cc1ccc(-c2cc(C(=O)N3CC[S+](=O)([O-])CC3)c3ccccc3n2)cc1C | inactive
21 | Cc1ccc(-c2cc(C(=O)O)c3cccc(C)c3n2)cc1C | inactive
22 | O=C(Nc1nc(-c2ccccc2)cs1)c1cccc(NS(=O)(=O)c2nccs2)c1 | inactive
23 | Cc1ccc(S(=O)(=O)Nc2cc(F)ccc2C(=O)Nc2nc(-c3ccccc3)cs2)cc1 | 3.32 µM (active)
24 | O=C(Nc1ccc(S(=O)(=O)Nc2nccs2)cc1)c1cccc2ccccc12 | inactive
25 | Clc1nc(CN2CCOCC2)nc2sc3c(c12)CCC3 | inactive
26 | Cc1ccc(S(=O)(=O)Nc2cnccc2C(=O)Nc2ccncc2)cc1 | inactive
27 | Cc1ccc(-c2cc(C(=O)NCC[S+](=O)([O-])O)c3ccccc3n2)cc1C | inactive
28 | O=S(=O)(Nc1nc(CN2CCOCC2)nc2sc3c(c12)CCCC3)c1ccc2ccccc2c1 | inactive
29 | Cc1cccc(NC(=O)c2cc(-c3ccc(C)c(C)c3)nc3ccccc23)c1 | inactive
30 | CCCCc1ccc(C(=O)Nc2ccc(S(=O)(=O)Nc3nccs3)cc2)cc1 | inactive
31 | Cc1ccc(S(=O)(=O)Nc2ccccc2C(=O)Nc2nc(-c3ccccc3)cs2)cc1 | 14.8 µM (active) and 11.8 µM (active)
32 | Cc1ccc(-c2cc(C(=O)Nc3ccc(-c4nn[nH]n4)cc3)c3ccccc3n2)cc1C | inactive
33 | O=C(Nc1ccc(S(=O)(=O)Nc2nc(-c3ccccc3)cs2)cc1)c1ccc2ccccc2c1 | inactive
34 | CC1CCC(C(=O)Nc2ccc([S+](=O)([O-])Nc3nccs3)cc2)CC1 (stereo not drawn) | inactive
35 | Clc1nc(CN2CCOCC2)nc2sc3c(c12)CCCC3 | inactive
36 | Cc1ccc(S(=O)(=O)n2cc(C(=O)Nc3ccc(-c4ccccc4)cc3)c3ccccc32)cc1 | inactive
37 | O=c1[nH]c(CN2CCOCC2)nc2sc3c(c12)CCC3 | inactive
38 | O=c1[nH]c(CCl)nc2sc3c(c12)CCC3 | 14.8 µM (active)

Molecular target: Ubiquitin carboxyl-terminal hydrolase 2 (Homo sapiens) (UniProt O75604)
Sequence (O75604 whole entry, looked up): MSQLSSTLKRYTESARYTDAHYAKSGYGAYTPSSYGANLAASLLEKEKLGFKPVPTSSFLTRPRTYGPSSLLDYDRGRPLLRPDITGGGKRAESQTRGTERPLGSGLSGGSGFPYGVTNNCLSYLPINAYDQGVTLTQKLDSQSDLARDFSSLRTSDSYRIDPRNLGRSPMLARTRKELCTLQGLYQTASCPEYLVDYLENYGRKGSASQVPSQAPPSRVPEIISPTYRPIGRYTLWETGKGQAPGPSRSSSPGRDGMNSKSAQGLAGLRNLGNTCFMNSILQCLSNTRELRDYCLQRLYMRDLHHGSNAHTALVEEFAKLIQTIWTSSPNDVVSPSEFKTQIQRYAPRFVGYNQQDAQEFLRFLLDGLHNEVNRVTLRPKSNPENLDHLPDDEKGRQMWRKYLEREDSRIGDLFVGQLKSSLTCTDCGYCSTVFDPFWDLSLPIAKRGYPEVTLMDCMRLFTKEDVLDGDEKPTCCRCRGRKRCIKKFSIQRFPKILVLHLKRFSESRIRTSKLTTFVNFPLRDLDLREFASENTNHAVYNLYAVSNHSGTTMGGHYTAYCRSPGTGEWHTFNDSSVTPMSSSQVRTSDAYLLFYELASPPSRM
Test: qHTS for Inhibitors of Ubiquitin-specific Protease USP2a Using CHOP2 as the Reporter: K484 Substrate (AID 652173);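 further: cleavage of internally quenched K48 di-ubiquitin substrate measured as rising fluorescence over time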
Details: USP2 cleavage of DiUb K48 IQF substrate, fluorescence; series mostly up to 57.5 µM
Procedure, shortened: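 Kinetic fluorescence (Ex 525/Em 598) tracked cleavage of an internally quenched K48 di-ubiquitin substrate, added as a 100 nM solution. The enzyme was added as a 5 nM USP2 solution before compound pinning, with no-enzyme controls. Buffer: Tris pH 8, beta-mercaptoethanol, CHAPS.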

Row | SMILES | Potency
39 | Cc1ccc(S(=O)(=O)Nc2cnccc2C(=O)Nc2nc(-c3ccncc3)cs2)cc1 | 15.3 µM (active)
40 | Cc1ccc(S(=O)(=O)Nc2ccccc2C(=O)Nc2nc(-c3ccccc3)c(Br)s2)cc1 | 1.22 µM (active)
41 | Cc1ccc(S(=O)(=O)Nc2cnccc2C(=O)Nc2ccc(-c3nc4ccccc4[nH]3)cc2)cc1 | 2.17 µM (active)
42 | O=C(Nc1ccc([S+](=O)([O-])Nc2nccs2)cc1)c1ncn[nH]1 | inactive
43 | COc1ccc(-c2csc(NC(=O)c3ccccc3NS(=O)(=O)c3ccc(C)cc3)n2)cc1 | 2.73 µM (active)
44 | CCCCCC1CCC(C(=O)Nc2ccc(S(=O)(=O)Nc3nccs3)cc2)CC1 (stereo not drawn) | 4.32 µM (active) and 3.85 µM (active)
45 | CCOC(=O)C1CCC(C(=O)Nc2ccc([S+](=O)([O-])Nc3nccs3)cc2)CC1 (stereo not drawn) | inactive
46 | Cc1ccc([S+](=O)([O-])n2cc(-c3ccc(-c4ccccc4)cc3)c3ccccc32)cc1 | inactive
47 | Cc1ccc(S(=O)(=O)Nc2cnccc2C(=O)Nc2ccc(S(=O)(=O)Nc3nccs3)cc2)cc1 | 19.3 µM (active)
48 | O=C(Nc1ccc(S(=O)(=O)Nc2nccs2)cc1)c1ccncc1 | inactive
49 | Cc1ccc(S(=O)(=O)Nc2ccccc2C(=O)Nc2nc(-c3ccc(Cl)cc3)cs2)cc1 | 1.93 µM (active)
50 | COC(=O)c1ccc(NC(=O)c2cc(-c3ccc(C)c(C)c3)nc3ccccc23)cc1 | 19.3 µM (active)
51 | O=C(O)c1cccc(S(=O)(=O)Nc2nccs2)c1 | inactive
52 | O=C(Cc1ccccc1)Nc1ccc(S(=O)(=O)Nc2nccs2)cc1 | inactive
53 | CCNC(=O)C1CCC(C(=O)Nc2ccc([S+](=O)([O-])Nc3nccs3)cc2)CC1 (stereo not drawn) | inactive
54 | O=C(Nc1ccc([S+](=O)([O-])Nc2nccs2)cc1)C1CCNCC1 | inactive
55 | CCCCCN1CCC(C(=O)Nc2ccc([S+](=O)([O-])Nc3nccs3)cc2)CC1 | inactive
56 | O=c1[nH]c(CN2CCOCC2)nc2sc3c(c12)CCCC3 | inactive
57 | CCCC1CCC(C(=O)Nc2ccc(S(=O)(=O)Nc3nccs3)cc2)CC1 (stereo not drawn) | 10.9 µM (active)
58 | Cc1ccc(-c2cc(C(=O)N3CC[S+](=O)([O-])CC3)c3ccccc3n2)cc1C | inactive

Row | SMILES | Potency
59 | Cc1ccc(-c2cc(C(=O)O)c3cccc(C)c3n2)cc1C | inactive
60 | O=C(Nc1nc(-c2ccccc2)cs1)c1cccc(NS(=O)(=O)c2nccs2)c1 | 17.2 µM (active)
61 | Cc1ccc(S(=O)(=O)Nc2cc(F)ccc2C(=O)Nc2nc(-c3ccccc3)cs2)cc1 | 0.769 µM (active)
62 | O=C(Nc1ccc(S(=O)(=O)Nc2nccs2)cc1)c1cccc2ccccc12 | 24.3 µM (active)
63 | Clc1nc(CN2CCOCC2)nc2sc3c(c12)CCC3 | inactive
64 | Cc1ccc(S(=O)(=O)Nc2cnccc2C(=O)Nc2ccncc2)cc1 | inactive
65 | Cc1ccc(-c2cc(C(=O)NCC[S+](=O)([O-])O)c3ccccc3n2)cc1C | inactive
66 | Cc1ccc(S(=O)(=O)NCCC(=O)Nc2nc(-c3ccccc3)cs2)cc1 | 19.3 µM (active)
67 | O=S(=O)(Nc1nc(CN2CCOCC2)nc2sc3c(c12)CCCC3)c1ccc2ccccc2c1 | 24.3 µM (active)
68 | O=C(Nc1ccc([S+](=O)([O-])Nc2nccs2)cc1)c1ccccn1 | inactive
69 | Cc1cccc(NC(=O)c2cc(-c3ccc(C)c(C)c3)nc3ccccc23)c1 | inactive
70 | CCCCc1ccc(C(=O)Nc2ccc(S(=O)(=O)Nc3nccs3)cc2)cc1 | 10.9 µM (active)
71 | Cc1ccc(S(=O)(=O)Nc2ccccc2C(=O)Nc2nc(-c3ccccc3)cs2)cc1 | 1.72 µM (active) and 1.93 µM (active)
72 | Cc1ccc(-c2cc(C(=O)Nc3ccc(-c4nn[nH]n4)cc3)c3ccccc3n2)cc1C | 4.85 µM (active)
73 | O=C(Nc1ccc(S(=O)(=O)Nc2nc(-c3ccccc3)cs2)cc1)c1ccc2ccccc2c1 | 2.43 µM (active)
74 | CC1CCC(C(=O)Nc2ccc([S+](=O)([O-])Nc3nccs3)cc2)CC1 (stereo not drawn) | inactive
75 | Clc1nc(CN2CCOCC2)nc2sc3c(c12)CCCC3 | inactive
76 | Cc1ccc(S(=O)(=O)n2cc(C(=O)Nc3ccc(-c4ccccc4)cc3)c3ccccc32)cc1 | 21.7 µM (active)
77 | O=c1[nH]c(CN2CCOCC2)nc2sc3c(c12)CCC3 | inactive
78 | O=c1[nH]c(CCl)nc2sc3c(c12)CCC3 | inactive
